From PubChem BioAssay (NCATS)
Inconclusive results are not listed. Where a call stands in place of a potency, no number is given. The source made the active and inactive calls. Calls come from the whole dose curve; as a rule, active = well fitted inhibition curve with a large enough effect; inconclusive = small, poorly fitted or top-dose-only effect; inactive = flat fitted curve, though single readings scatter. Where a SMILES comes first, the peptide text is derived from it. The star is where a group is joined. PhAc = O=C(Cc1ccccc1)*

Each compound was assayed against Calcium and integrin-binding protein 1 (Homo sapiens) (UniProt Q99828) (assay: Primary qHTS for Identification of Calcium Integrin Binding Protein 1 (CIB1) Competitor (AID 1508620;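 note: GST tagged CIB1 binding a fluorescein labelled alphaIIb integrin peptide tracer; top concentration of the series differs between compounds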)). Settings: CIB1-GST / FITC-alphaIIb peptide fluorescence polarization; series mostly up to 57.7 µM.
In short: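 Fluorescence polarization competition: CIB1-GST (1 uM final) preincubated with compound 15 min at room temperature, then FITC-labeled alphaIIb peptide (100 nM final) added for another 15 min. Polarization read at Ex 480/Em 540.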

Sequence of Calcium and integrin-binding protein 1 (Homo sapiens) (Q99828 whole entry, looked up): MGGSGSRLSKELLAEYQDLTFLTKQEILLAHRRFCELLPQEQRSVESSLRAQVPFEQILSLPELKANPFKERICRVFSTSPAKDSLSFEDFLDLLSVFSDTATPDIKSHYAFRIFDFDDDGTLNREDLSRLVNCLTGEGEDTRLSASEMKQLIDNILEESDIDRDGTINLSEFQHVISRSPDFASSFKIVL

| Compound | Potency |
| --- | --- |
| Cc1occc(=O)c1O[C@@H]1O[C@H](CO)[C@@H](O)[C@H](O)[C@H]1O | inactive |
| CC(C)[C@@H](C(=O)O)N1Cc2c(cc(O)c3c2O[C@]2(C3)[C@H](C)CCC3C(C)(C)[C@H](O)[C@H](O)C[C@@]32C)C1=O (stereo partly specified) | inactive |
| CC(=O)O[C@@H]1[C@@H](O)[C@H](C)O[C@@H](O[C@H]2[C@@H]3C=CO[C@@H](O[C@@H]4O[C@H](CO)[C@@H](O)[C@H](O)[C@H]4OC(C)=O)[C@@H]3[C@@]3(CO)O[C@@H]23)[C@@H]1OC(=O)/C=C/c1ccc(O)cc1 | inactive |
| NC(=O)[C@H](Cc1ccccc1)NC(=O)[C@H](CCCN=C(N)N)NC(=O)C12CC3CC(CC(C3)C1)C2 | inactive |
| CC1(CO)CCCC2(C)C1C(OC(=O)c1ccccc1)CC1C(=O)OCC12O (stereo unspecified) | inactive |
| COC(=O)C1=CO[C@@H](O[C@@H]2O[C@H](CO)[C@@H](O)[C@H](O)[C@H]2O)C2C1CC(O)C2C (stereo partly specified) | inactive |
| COc1ccc([C@H]2OC[C@H]3[C@@H]2CO[C@@H]3c2ccc(O[C@@H]3O[C@H](CO)C(O)[C@H](O)[C@H]3O)c(OC)c2)cc1OC (stereo partly specified) | inactive |
| CC(=O)/C=C/C1(O)C(C)CC(O[C@@H]2O[C@H](CO)[C@@H](O)[C@H](O)[C@H]2O)CC1(C)C (stereo partly specified) | inactive |
| CC(=O)OC1C(O)C(C)(O)C(/C=C/C(=O)O)C2(C)CCCC(C)(C)C12 (stereo unspecified) | inactive |
| CC(C)=CCC[C@](C)(O[C@@H]1O[C@H](CO[C@@H]2O[C@@H](CO)[C@H](O)[C@H]2O)[C@@H](O)[C@H](O)[C@H]1O)[C@H]1CC[C@]2(C)[C@@H]1[C@H](O)C[C@@H]1[C@@]3(C)CC[C@H](O[C@@H]4O[C@H](CO)[C@@H](O)[C@H](O)[C@H]4O[C@@H]4O[C@H](CO)[C@@H](O)[C@H](O)[C@H]4O)C(C)(C)[C@@H]3CC[C@]12C | inactive |
| NC(=O)[C@@H]1CC[C@H](c2ccc(OCc3ccccc3F)cc2)N1 | inactive |
| CC(C)(O)C1CC=C(C(=O)OC[C@H]2O[C@@H](Oc3cc(C(=O)O)cc(O)c3O)[C@H](O)[C@@H](O)[C@@H]2O)CC1 (stereo partly specified) | inactive |
| C[C@]12CC/C(=N\OCC(=O)O)C=C1CC[C@@H]1[C@@H]2[C@@H](O)C[C@@]2(C)[C@H]1CC[C@]2(O)C(=O)CO | inactive |
| CC/C=C\CC1C(CC(=O)O)CCC1OC1OC(CO)C(O)C(O)C1O (stereo unspecified) | inactive |
| CC1=C2CC(=O)C(C)CC/C=C(\C)CC2(O)OC1=O (stereo unspecified) | inactive |
| O=C(O)c1ccnc2cc(C(OCC3CCC(F)(F)CC3)c3ccccc3Cl)[nH]c12 (stereo unspecified) | inactive |
| C/C=C(\C)C(=O)OC[C@H]1O[C@@H](O[C@H]2[C@@H](O[C@H]3O[C@H](COC(=O)/C(C)=C/C)[C@@H](O)[C@H](O)[C@H]3O[C@@H]3O[C@H](CO)[C@@H](O)[C@H](OC(=O)/C(C)=C/C)[C@H]3O)O[C@H](COC(=O)/C(C)=C/C)[C@@H](O)[C@@H]2O)[C@H](O)[C@@H](O)[C@@H]1O | inactive |
| COc1cc(C(=O)OC[C@H]2O[C@@H](OC(C)(C)C(=O)O)[C@H](O)[C@@H](O)[C@@H]2O)cc(OC)c1O | inactive |
| COC(O)(CC(C)C)C1Oc2cc(C)[nH]c(=O)c2O1 (stereo unspecified) | inactive |
| CC(C)=C1CC2[C@](C)(CC[C@@H](OC(=O)C3(C)OC3C)[C@@]2(C)O)CC1=O (stereo partly specified) | inactive |
| CCOC(=O)CNC(=O)[C@@H]1CCCN1C(=O)Cc1ccccc1 (PhAc-Pro-Gly-OEt) | inactive |
| O=C(/C=C/c1ccc(O)c(O)c1)OC[C@H]1O[C@@H](OC2CCCCC2O)[C@H](O)[C@@H](O)[C@@H]1O (stereo partly specified) | inactive |
| C#CCCCn1cc(-c2cccc3c2N[C@@H](C)CC(=O)N3)cn1 | inactive |
| C/C=C(\C)C(=O)OC[C@H]1O[C@@H](O[C@H]2[C@@H](O[C@H]3O[C@H](CO)[C@@H](O)[C@H](O)[C@H]3O[C@@H]3O[C@H](CO)[C@@H](O)[C@H](O)[C@H]3O)O[C@H](COC(=O)/C(C)=C/C)[C@@H](O)[C@@H]2O)[C@H](O)[C@@H](O)[C@@H]1O | inactive |
| C[C@@H]1O[C@@H](O[C@H]2[C@@H]3C=CO[C@@H](O[C@@H]4O[C@H](CO)[C@@H](O)[C@H](O)[C@H]4O)[C@@H]3[C@@]3(CO)O[C@@H]23)[C@H](O)[C@H](OC(=O)/C=C/c2ccc(O)c(O)c2)[C@H]1O | inactive |
| CC1=C2CC(=O)C(C)CC/C=C(\C)CC2OC1=O (stereo unspecified) | inactive |
